Assay results as given in PubChem BioAssay (Tox21).
Records with an inconclusive call do not appear. The source made the active and inactive calls. Unless noted, the call rests on the fitted dose curve; in most records, active means well fitted curve in the direction sought with a large enough effect in the repeat runs; inconclusive means weak or mixed curves; inactive means no such curve, though single readings can be large; an effect the other way counts as inactive or inconclusive.

Experiments:
[1] = target: Retinoic acid receptor RXR-alpha (Homo sapiens) (UniProt P19793); experiment: qHTS assay to identify small molecule agonists of the RXR signaling pathway (AID 1159527; calls by dose curve; further: nearly all actives have a fitted effect of over 35% in size)
Retinoic acid receptor RXR-alpha (Homo sapiens), sequence (P19793 whole entry, looked up): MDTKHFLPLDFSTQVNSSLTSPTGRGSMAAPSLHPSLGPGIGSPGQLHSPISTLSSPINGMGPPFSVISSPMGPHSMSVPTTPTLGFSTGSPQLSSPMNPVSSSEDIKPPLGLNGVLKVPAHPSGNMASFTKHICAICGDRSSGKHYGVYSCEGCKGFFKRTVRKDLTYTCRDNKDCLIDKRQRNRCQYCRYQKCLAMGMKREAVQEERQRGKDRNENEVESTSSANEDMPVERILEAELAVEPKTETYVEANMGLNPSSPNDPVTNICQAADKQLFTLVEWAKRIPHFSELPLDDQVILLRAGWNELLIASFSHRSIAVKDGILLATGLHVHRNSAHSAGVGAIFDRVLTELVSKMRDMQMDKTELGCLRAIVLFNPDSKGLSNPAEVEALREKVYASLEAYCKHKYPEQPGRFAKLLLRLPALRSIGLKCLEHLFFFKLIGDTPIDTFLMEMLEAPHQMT
Procedure, shortened: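 Compounds in DMSO were added to RXR-alpha-UAS-bla HEK 293T cells kept in 2% charcoal-stripped serum, and incubated 16 hr at 37 C with 5% CO2. Reporter signal came from a 2 hr B/G FRET substrate step.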

[2] = qHTS assay to identify small molecule agonists of the RXR signaling pathway - cell viability counter screen (AID 1159529);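 further: HEK 293T cells carrying an RXR-alpha UAS beta-lactamase reporter; series mostly up to about 77 µM; nearly all actives have a fitted effect of over 50% in size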
Procedure, shortened: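 Counter screen: CellTiter-Glo luminescence. Cells: RXR-alpha-UAS-bla HEK 293T. Medium: 2% charcoal-stripped FBS. Treatment: 16 h, 37 C. Reagent incubation: 30 min, RT.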

[3] = qHTS assay to identify small molecule antagonists of the retinoid acid receptor (RAR) signaling pathway - cell viability counter screen (AID 1159551); further: nearly all actives have a fitted effect of over 35% in size
Procedure, shortened: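 Retinol-stimulated (1 uM final) C3RL4 cells, compound 6 h, 37 C; readout CellTiter-Glo luminescence (ATP) after 30 min RT incubation.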

[4] = qHTS assay to identify small molecule antagonists of the retinoic acid receptor (RAR) signaling pathway (AID 1159552; further: nearly all actives have a fitted effect of over 50% in size)
Procedure, shortened: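 Antagonism of retinol-induced RARE reporter activity was measured in C3RL4 cells. Exposure to compounds and 1 uM final retinol lasted 6 hr at 37 C, with luminescence as endpoint.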

[5] = qHTS assay to identify small molecule agonists of the retinoic acid receptor (RAR) signaling pathway (AID 1159553)
Procedure, shortened: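 Reporter readout comes from luciferase under RARE control in C3RL4 cells; compound exposure lasts 6 hr at 37 C in 5% CO2, and luminescence is recorded following a 30 min room-temperature incubation with reagent.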

[6] = qHTS assay to identify small molecule antagonists of the estrogen related receptor (ERR) signaling pathway from Tox21 library - cell viability counter screen (AID 1224834); further: nearly all actives have a fitted effect of over 30% in size
Procedure, shortened: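 After 17.5 h of compound exposure at 37 C, ERR cells are incubated with CellTiter-Fluor for 30 min and fluorescence intensity serves as the viability measure.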

[7] = target: Luciferin 4-monooxygenase (Photinus pyralis) (UniProt P08659); experiment: qHTS assay to identify small molecule inhibitors of firefly luciferase (AID 1224835); further: nearly all actives have a fitted effect of over 25% in size; further: potency means the concentration at half of the fitted maximal effect
Luciferin 4-monooxygenase (Photinus pyralis), sequence (P08659 whole entry, looked up): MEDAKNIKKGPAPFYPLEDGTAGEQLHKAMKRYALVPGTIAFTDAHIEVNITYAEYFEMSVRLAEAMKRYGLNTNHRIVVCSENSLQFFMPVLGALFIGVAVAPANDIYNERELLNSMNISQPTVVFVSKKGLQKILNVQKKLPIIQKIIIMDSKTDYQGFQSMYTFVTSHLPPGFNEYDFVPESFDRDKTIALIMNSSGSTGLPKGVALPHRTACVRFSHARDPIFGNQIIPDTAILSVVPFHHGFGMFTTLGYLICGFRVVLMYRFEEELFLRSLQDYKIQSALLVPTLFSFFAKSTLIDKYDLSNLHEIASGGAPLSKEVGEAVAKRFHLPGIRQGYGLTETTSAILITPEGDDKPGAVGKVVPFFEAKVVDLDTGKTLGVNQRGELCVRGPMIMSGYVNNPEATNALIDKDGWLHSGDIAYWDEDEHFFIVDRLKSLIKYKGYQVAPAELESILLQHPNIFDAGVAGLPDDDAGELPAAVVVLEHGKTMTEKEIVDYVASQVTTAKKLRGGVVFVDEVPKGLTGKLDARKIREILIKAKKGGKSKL
Procedure, shortened: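 Quantitative HTS format; KM concentrations of both substrates. Purified P. pyralis FLuc activity quantified from luminescence images.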

[8] = qHTS assay to identify small molecule agonists of the constitutive androstane receptor (CAR) signaling pathway - cell viability counter screen (AID 1224836); further: series mostly up to about 92 µM; nearly all actives have a fitted effect of over 45% in size
Procedure, shortened: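 Double-stable HepG2 hepatoma cells (hCAR plus CYP2B6-2.2kb) are treated for 23 h at 37 C with test compounds in 15-point concentration series. PK11195 at 0.75 uM final is co-added. Cell viability is quantified by CellTiter-Fluor.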

[9] = qHTS assay to identify small molecule antagonists of the constitutive androstane receptor (CAR) signaling pathway - cell viability counter screen (AID 1224837); further: series mostly up to about 92 µM; nearly all actives have a fitted effect of over 45% in size
Procedure, shortened: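 Counter screen run in HepG2-CYP2B6-hCAR cells: 4 hr settle, compound titration (15 concentrations) with 50 nM CITCO, 23 hr at 37 C/5% CO2, CellTiter-Fluor fluorescence.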

[10] = target: Nuclear receptor subfamily 1 group I member 3 (Homo sapiens) (UniProt Q14994); experiment: qHTS assay to identify small molecule antagonists of the constitutive androstane receptor (CAR) signaling pathway (AID 1224838);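 further: HepG2 cells stably expressing hCAR with CYP2B6 luciferase reporter stimulated by CITCO; nearly all actives have a fitted effect of over 40% in size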
Nuclear receptor subfamily 1 group I member 3 (Homo sapiens), sequence (Q14994 whole entry, looked up): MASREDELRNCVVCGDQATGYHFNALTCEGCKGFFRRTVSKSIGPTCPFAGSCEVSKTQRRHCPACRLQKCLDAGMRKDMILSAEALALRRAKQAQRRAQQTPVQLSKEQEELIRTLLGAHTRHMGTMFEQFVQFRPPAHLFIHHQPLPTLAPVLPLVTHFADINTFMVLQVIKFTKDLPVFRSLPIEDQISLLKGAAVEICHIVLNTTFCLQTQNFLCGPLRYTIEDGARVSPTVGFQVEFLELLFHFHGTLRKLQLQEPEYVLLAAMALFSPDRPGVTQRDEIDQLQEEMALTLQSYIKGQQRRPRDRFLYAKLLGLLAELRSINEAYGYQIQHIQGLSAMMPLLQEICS
Procedure, shortened: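 Cell line: HepG2 double-stable for hCAR and CYP2B6-2.2kb reporter. Agonist: CITCO, 50 nM final. Compounds: 15 concentrations, 24 h, 37 C. Detection: ONE-Glo luminescence.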

[11] = target: Nuclear receptor subfamily 1 group I member 3 (Homo sapiens) (UniProt Q14994); experiment: qHTS assay to identify small molecule agonists of the constitutive androstane receptor (CAR) signaling pathway (AID 1224839);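 further: HepG2 cells stably carrying human CAR and a CYP2B6 luciferase reporter; series mostly up to about 92 µM; nearly all actives have a fitted effect of over 15% in size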
Procedure, shortened: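 Readout: firefly luciferase luminescence via ONE-Glo. System: HepG2 double-stable for hCAR and CYP2B6-2.2kb. Conditions: 15-point compound titration, PK11195 at 0.75 uM final, 24 h incubation.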

[12] = qHTS assay to identify small molecule antagonists of the estrogen related receptor signaling pathway with the pleiotropic PPARgamma coactivator (PGC) from Tox21 10K library - cell viability counter screen (AID 1224840; active means well fitted cell-killing curve with a large enough effect in the repeat runs, not every such curve was filed as active; further: nearly all actives have a fitted effect of over 40% in size)
Procedure, shortened: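 Following seeding of 2,000 PGC/ERR cells/well and 6 hours' incubation, test compounds were delivered in DMSO. The plates then sat 17.5 hours at 37 C before a fluorogenic live-cell protease reagent (CellTiter-Fluor) was read after 30 min.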

[13] = qHTS assay to identify small molecule antagonists of the estrogen related receptor signaling pathway with the pleiotropic PPARgamma coactivator (PGC) from Tox21 10K library (AID 1224841; call rule not given here; further: series mostly up to about 92 µM; actives are mostly falling curves and most rising ones were filed inactive; nearly all actives have a fitted effect of over 50% in size)
Procedure, shortened: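 qHTS antagonist format: PGC/ERR cells, 2k/well, compound in DMSO by pin transfer after 6 h attachment, 18 h treatment at 37 C, One-Glo luminescence read at 30 min.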

[14] = qHTS assay to identify small molecule agonists of the estrogen related receptor signaling pathway with the pleiotropic PPARgamma coactivator (PGC) from Tox21 10K library (AID 1224842); further: nearly all actives have a fitted effect of over 15% in size
Procedure, shortened: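 PGC/ERR reporter cells (NTP line) were seeded 2,000 per well, rested 6 h at 37 C/5% CO2, then pin-dosed with compounds in DMSO for 18 h at 37 C; luciferase read by One-Glo luminescence after 30 min at room temperature.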

[15] = qHTS assay to identify small molecule antagonists of the estrogen related receptor (ERR) signaling pathway - cell viability counter screen (AID 1224818); further: series mostly up to about 46 µM
Procedure, shortened: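 After a 6 h pre-incubation, ERR cells were dosed by pin tool with compounds, positive/negative controls or DMSO alone. Following 17.5 h at 37 C and 30 min with CellTiter-Fluor, fluorescence was recorded.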

[16] = qHTS assay to identify small molecule antagonists of the estrogen related receptor (ERR) signaling pathway (AID 1224819;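 further: luminescence from an ERR-driven luciferase reporter measured with One-Glo reagent; series mostly up to about 46 µM; nearly all actives have a fitted effect of over 50% in size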)
Procedure, shortened: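 Luminescence readout (One-Glo, 30 min, RT) of ERR cell line after 18 h compound exposure at 37 C; cells seeded 2,000/well, pre-incubated 6 h, compounds pinned from DMSO stocks.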

[17] = qHTS assay to identify small molecule agonists of the estrogen related receptor (ERR) signaling pathway (AID 1224820)
Procedure, shortened: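 Quantitative HTS of the LOPAC library used NTP ERR reporter cells treated 18 h at 37 C. Signal is luminescence after One-Glo addition and a 30 min room-temperature incubation.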

[18] = system: estrogen-related receptor alpha (ERRalpha) with PGC-1alpha coactivator, human; experiment: qHTS assay to identify small molecule antagonists of the estrogen related receptor signaling pathway with the pleiotropic PPARgamma coactivator (PGC) (AID 1224821; calls by dose curve)
Procedure, shortened: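 Quantitative HTS for antagonism: PGC/ERR cells received compounds after 6 h attachment and were incubated 18 h at 37 C, with luminescence (One-Glo) as the endpoint.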

[19] = qHTS assay to identify small molecule antagonists of the estrogen related receptor signaling pathway with the pleiotropic PPARgamma coactivator (PGC) cell viability counter screen (AID 1224822; further: series mostly up to about 46 µM)
Procedure, shortened: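 PGC/ERR cells were plated at 2,000 per well and allowed 6 h to settle before compound addition. Following 17.5 h at 37 C, CellTiter-Fluor reagent was added and fluorescence was read 30 min later.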

[20] = qHTS assay to identify small molecule agonists of the estrogen related receptor signaling pathway with the pleiotropic PPARgamma coactivator (PGC) (AID 1224823)
Procedure, shortened: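 Cell-based luciferase assay in the NTP-supplied PGC/ERR line, 2,000 cells/well; 18 h compound exposure at 37 C, luminescence after One-Glo.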
On the % scale 0 is the no-effect control and ±100 the full control effect.

O=C(CCCl)NCc1ccccc1
inactive: Potency [1] | Potency [2] | outcome [3] | Potency [4] | Potency [5] | Potency [6] | Potency [7] | Potency [8] | Potency [9] | Potency [10] | Potency [11] | Potency [12] | Potency [13] | Potency [14]

CCOC(=O)c1cc(=O)c2c(OCC(COc3cccc4oc(C(=O)OCC)cc(=O)c34)OC(=O)[C@@H](N)CCCCN)cccc2o1
inactive: Potency [1] | Potency [2] | outcome [3] | Potency [4] | Potency [5] | Potency [6] | Potency [7] | Potency [8] | Potency [9] | Potency [10] | Potency [11] | Potency [12] | Potency [13] | Potency [14]

COc1ccccc1OCC(O)COC(N)=O (stereo unspecified)
inactive: Potency [1] | Potency [2] | outcome [3] | Potency [4] | Potency [5] | Potency [6] | Potency [7] | Potency [8] | Potency [9] | Potency [10] | Potency [11] | Potency [12] | Potency [13] | Potency [14]

OCCN1CCN(CCO)CC1
inactive: Potency [1] | Potency [2] | outcome [3] | Potency [4] | Potency [5] | Potency [6] | Potency [7] | Potency [8] | Potency [9] | Potency [10] | Potency [11] | Potency [12]

FC(F)(F)C(Cl)(Cl)Cl
inactive: Potency [1] | Potency [2] | outcome [3] | Potency [4] | Potency [5] | Potency [6] | Potency [7] | Potency [8] | Potency [9] | Potency [10] | Potency [11] | Potency [12]

CC(C)CC(=O)OCc1ccccc1
inactive: Potency [1] | Potency [2] | outcome [3] | Potency [4] | Potency [5] | Potency [6] | Potency [7] | Potency [8] | Potency [9] | Potency [10] | Potency [11] | Potency [12]

CCCN(CCC)C(=O)C(CCC(=O)O)NC(=O)c1ccccc1 (stereo unspecified)
inactive: Potency [1] | Potency [2] | outcome [3] | Potency [4] | Potency [5] | outcome [15] | outcome [16] | outcome [17] | outcome [18] | outcome [19] | outcome [20] | Potency [6] | Potency [7] | Potency [8] | Potency [9] | Potency [10] | Potency [11] | Potency [12] | Potency [13] | Potency [14]

Oc1ccccc1C=NCc1ccccc1
inactive: Potency [1] | Potency [2] | outcome [3] | Potency [4] | Potency [5] | Potency [6] | Potency [8] | Potency [9] | Potency [10] | Potency [11] | Potency [12]
active: Potency [7] 34.7 µM

CCCC(CCC)(C(=O)OCC)C(=O)OCC
inactive: Potency [1] | Potency [2] | outcome [3] | Potency [4] | Potency [5] | Potency [6] | Potency [7] | Potency [8] | Potency [9] | Potency [10] | Potency [11] | Potency [12]

CCCCC1CCC(=O)O1 (stereo unspecified)
inactive: Potency [1] | Potency [2] | outcome [3] | Potency [4] | Potency [5] | Potency [6] | Potency [7] | Potency [8] | Potency [9] | Potency [10] | Potency [11] | Potency [12] | Potency [13] | Potency [14]

CCCCCCn1c(=O)c2c(ncn2C)n(C)c1=O
inactive: Potency [1] | Potency [2] | outcome [3] | Potency [4] | Potency [5] | Potency [6] | Potency [7] | Potency [8] | Potency [9] | Potency [10] | Potency [11] | Potency [12] | Potency [13] | Potency [14]

O=c1oc2c(O)c(O)cc3c(=O)oc4c(O)c(O)cc1c4c23
inactive: activation [1] 11.4% [at 15.8 µM] | activity change, negative = cytotoxicity [2] 8.17% [at 15.8 µM] | activity change, negative = cytotoxicity [3] -0.41% [at 19 µM] | activity, negative = inhibition [4] 3.23% [at 19 µM] | Potency [5] | viability change, negative = cytotoxic [6] -2.26% [at 19 µM] | viability change, negative = cytotoxic [8] -3.24% [at 19 µM] | activity change, negative = cytotoxicity [9] 9.67% [at 19 µM] | activity, negative = inhibition [10] 7.54% [at 19 µM] | activation [11] -0.67% [at 19 µM] | viability change, negative = cytotoxic [12] -7.93% [at 19 µM]
active: Potency [7] 12 µM

COc1cc(Cl)ccc1Cl
inactive: Potency [1] | Potency [2] | outcome [3] | Potency [4] | Potency [5] | Potency [6] | Potency [7] | Potency [8] | Potency [9] | Potency [10] | Potency [11] | Potency [12]

COC(C)CCO (stereo unspecified)
inactive: Potency [1] | Potency [2] | outcome [3] | Potency [4] | Potency [5] | Potency [6] | Potency [7] | Potency [8] | Potency [9] | Potency [10] | Potency [11] | Potency [12]

OCc1ccccc1O
inactive: Potency [1] | Potency [2] | outcome [3] | Potency [4] | Potency [5] | Potency [6] | Potency [7] | Potency [8] | Potency [9] | Potency [10] | Potency [11] | Potency [12]

CC(C)NCC(O)COc1ccc(CCOCC2CC2)cc1 (stereo unspecified)
inactive: Potency [1] | Potency [2] | outcome [3] | Potency [4] | Potency [5] | outcome [15] | outcome [19] | Potency [6] | Potency [8] | Potency [9] | Potency [10] | Potency [11] | Potency [12]

O=C1CCC(C2CCCCC2)CC1
inactive: Potency [1] | Potency [2] | outcome [3] | Potency [4] | Potency [5] | Potency [6] | Potency [7] | Potency [8] | Potency [9] | Potency [10] | Potency [11] | Potency [12] | Potency [13] | Potency [14]

CC1=C(O)C(=O)OC1C (stereo unspecified)
inactive: Potency [1] | Potency [2] | outcome [3] | Potency [4] | Potency [5] | Potency [6] | Potency [7] | Potency [8] | Potency [9] | Potency [10] | Potency [11] | Potency [12]

CC1(C)S[C@@H]2[C@H](NC(=O)C(C(=O)O)c3ccccc3)C(=O)N2[C@H]1C(=O)O (stereo partly specified)
inactive: Potency [1] | Potency [2] | outcome [3] | Potency [4] | Potency [5] | Potency [6] | Potency [7] | Potency [8] | Potency [9] | Potency [10] | Potency [11] | Potency [12] | Potency [13] | Potency [14]
